Where “and” joins values, the source holds several entries; their conditions need not be identical. Equal values may be shown once. Calls of active or inactive are those of the source. How the source made its calls: active means hit-call score of the fitted dose curve at least 0.9, where 1 is the maximum; inactive means score below 0.9.
These compounds were tested on Interleukin 2 (IL2), IL2 (gene 3558) (assay: BSK_BT_xIL2: BioMAP Diversity Plus: BT Assay for Interleukin 2 (IL2) Biomarker Activity (AID 2284245)). Details: primary human B cells with PBMC.
Description: BSK_BT is a cell-based, multiplexed-readout assay that uses B cell and peripheral blood mononuclear cells, a human vascular primary cell co-culture, with measurements taken at 24 hours after chemical dosing in a microplate: 96-well plate.BSK_BT_xIL2 is an assay component measured in the BSK_BT assay. It measures secreted IL-2 related to regulation of gene expression using LumineX xMAP technology.Data from the assay component BSK_BT_xIL2 was analyzed at the endpoint, BSK_BT_xIL2, in the positive analysis fitting direction relative to DMSO as the negative control and baseline of activity. Using a type of cytokine quantitation reporter, gain or loss-of-signal activity can be used to understand protein changes. To generalize the intended target to other relatable targets, this assay endpoint is annotated to the 'cytokine' intended target family, where the subfamily is 'interleukins'.
The levels of cell surface (or secreted, indicated by the prefix "s") biomarker endpoints were measured by ELISA. Overt cytotoxicity to cells in confluent adherent cultures (all systems other than the BT system) was assessed by measuring total protein levels using sulforhodamine B (SRB) staining in parallel cultures at the time of biomarker measurements, indicated as SRB endpoints. For proliferation assays for adherent cell types, individual cell types are cultured at sub-confluence and relative cell numbers quantified by SRB staining at time points optimized for each system (48 h: 3C and CASM3C systems; 72 h: BT and HDF3CGF systems; 96 h: SAg system). SRB was performed by staining cells with 0.1% SRB after fixation with 10% TCA and reading wells at 560 nm.Viability and proliferation of PBMC (T cells) was quantified by Alamar Blue reduction for the SAg and BT systems. For PBMC viability (referred to as PBMC Cytotoxicity within the assay endpoint names), cells were plated (75,000/well in a 96-well plate) and then chemical samples added for 1 h before addition of activators, SEB and TSST-1 (20 ng/mL final concentration each). Cells were incubated for 90 h. Then, Alamar Blue (20 uL/well) (Invitrogen, Cat DAL1100) was added for 6 h, and the plates were read with a fluorescence microplate reader at 546/580 nm (excitation/emission). For PBMC proliferation, cells were plated and activated as above but incubated for only 16 h prior to addition of Alamar Blue. Plates were read after 6 h.

SMILES | AC50 | outcome
CC(c1cc(C(C)(C)C)cc(C(C)(C)C)c1O)c1cc(C(C)(C)C)cc(C(C)(C)C)c1O | 20 µM (active) | –
COc1ccc(C(=O)c2ccccc2)c(O)c1 | – | inactive
CCCCCC1=CCCC1=O | – | inactive
Clc1cc(Cl)c(Cl)c(Cl)c1Cl | – | inactive
CC/C=C\C/C=C\C/C=C\CCCCCCCC(=O)OC | 27.5 µM (active) | –
CCN1CN(CC)CN(CC)C1 | – | inactive
Fc1ccc(Br)cc1 | – | inactive
C=CC(=O)OCC(C)OCC(C)OCC(C)OC(=O)C=C (stereo not given) | 9.17 µM (active) | –
O=C(O)C(F)(F)C(F)(F)C(F)(F)C(F)(F)C(=O)O | – | inactive
CC1=CC=C(C(C)C)CC1 | – | inactive
CCNc1nc(NC(C)(C)C)nc(OC)n1 | – | inactive
CCCCCCC=O | – | inactive
c1ccc2sc(SSN3CCOCC3)nc2c1 | 28.1 µM (active) | –
CCCCCCCO | – | inactive
Nc1cccc(N)n1 | – | inactive
C=CC(=O)NC(C)(C)C | – | inactive
CCc1cccc(C)c1N(C(=O)CS(=O)(=O)O)C(C)COC (stereo not given) | – | inactive
CC1(C)CC(O)CC(C)(C)N1[O] | – | inactive
C=CC(=O)NCOCCCC | – | inactive
CCC1(C)C(=O)N(Cl)C(=O)N1Cl (stereo not given) | – | inactive

SMILES | AC50 | outcome
Cc1c(O)cccc1O | – | inactive
CC=C(C)C(C)=O | – | inactive
CC(C)c1cccc(C(C)C)c1N | – | inactive
C=CCCCCCCCCC=O | – | inactive
CC=C(C)C=CC=C(C)C | 28.5 µM (active) | –
C=CC(=O)OCCCCCCCC(C)C | – | inactive
CC/C=C\CCOC(=O)c1ccccc1O | – | inactive
C[N+](C)(C)CCCNS(=O)(=O)C(F)(F)C(F)(F)C(F)(F)C(F)(F)C(F)(F)C(F)(F)C(F)(F)C(F)(F)F | 32.6 µM (active) and 21.5 µM (active) | –
O=C1CCCCCCCCCCCN1 | – | inactive
CCOC(=O)/C=C\C(=O)OCC | – | inactive
C=CC(=O)OCCCCCCOC(=O)C=C | 9.78 µM (active) | –
CCCCCCCCC(CO)CCCCCC (stereo not given) | – | inactive
CC(Cl)COP(=O)(OCC(C)Cl)OCC(C)Cl (stereo not given) | – | inactive
CC(C)[N+](C)(CCOC(=O)C1c2ccccc2Oc2ccccc21)C(C)C | – | inactive
c1ccc2c(c1)[nH]c1ccccc12 | – | inactive
CC(C)CCCCCOC(=O)CS | – | inactive
CCOC(=O)C1=NN(c2ccc(Cl)cc2Cl)C(C)(C(=O)OCC)C1 (stereo not given) | – | inactive
Oc1ccc(/C=C/c2cc(O)cc(O)c2)cc1 | – | inactive
C=C(C)C(=O)OCCCCCCCCCCCC | – | inactive
CCOC(=O)C1=NOC(c2ccccc2)(c2ccccc2)C1 | – | inactive

Reference: PubChem BioAssay (EPA / NIEHS)
